# Compounds with a hit are over-represented: about 11% of the library has one in this group of screens.
# USP30 block: blocks human USP30 ubiquitin-rhodamine cleavage; inhibition, % at 25 µM; actives 5.3% (n = 47,000); purified USP30, Ub-rhodamine cleavage fluorescence; AID 1645860
# USP28 block: inhibitors of human USP28 deubiquitinase. actives 3% (n = 47,000). Q96RU2. inhibition, % at 25 µM. purified USP28, Ub-rhodamine cleavage fluorescence, 30 min
# USP17 block: inhibitors of human USP17 deubiquitinase; purified USP17, Ub-rhodamine cleavage fluorescence, 3 h; actives 6.5% (n = 47,000); A8MUK1; AID 1645855; inhibition, % at 50 µM
# Target sequence (A8MUK1 whole entry, looked up): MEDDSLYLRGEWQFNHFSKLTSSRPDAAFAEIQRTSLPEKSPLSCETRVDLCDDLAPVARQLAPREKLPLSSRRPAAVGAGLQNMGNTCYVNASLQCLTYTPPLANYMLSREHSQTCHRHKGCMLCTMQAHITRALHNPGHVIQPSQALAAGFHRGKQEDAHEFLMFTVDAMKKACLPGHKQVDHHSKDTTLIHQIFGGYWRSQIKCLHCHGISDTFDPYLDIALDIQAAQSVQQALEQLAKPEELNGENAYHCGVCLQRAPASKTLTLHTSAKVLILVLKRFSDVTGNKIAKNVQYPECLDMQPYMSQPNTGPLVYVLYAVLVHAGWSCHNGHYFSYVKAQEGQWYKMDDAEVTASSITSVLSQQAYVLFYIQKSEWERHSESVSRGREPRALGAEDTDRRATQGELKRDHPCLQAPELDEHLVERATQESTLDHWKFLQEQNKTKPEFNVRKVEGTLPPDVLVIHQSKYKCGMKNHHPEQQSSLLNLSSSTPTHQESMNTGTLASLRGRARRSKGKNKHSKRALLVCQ
# An asterisk follows results filed as active; i = inactive; . = not tested or not shown. Cut-off read from the data, not from the text of the source: active = inhibition above about 30%; inactive = the rest.
SMILES,USP30 block,USP28 block,USP17 block
O=C1C=C(O)c2c(O)cccc2C1=O,-28,51*,92*
COc1ccc2c(c1)c(N1CCCC1=O)c(C(=O)NCc1cccc(OC)c1OC)n2C,14,57*,2
Cn1c(=O)c2c(nc3n(CCc4ccccc4)c(-c4ccccc4)cn23)n(C)c1=O,41*,19,0
Cc1ccc(C(O)Cn2cc(C(=O)Nc3ccccc3)nn2)cc1 (configuration not stated),35*,18,25
Cc1ccc(COc2cc(C(=O)NCC3CCCO3)c3ccccc3n2)cc1 (configuration not stated),46*,3,5
Cn1cc2nc(SCC(=O)NCc3ccccc3Cl)n(CC3CC3)c(=O)c2n1,32*,14,30
CC1(C)CC[C@]2(C(=O)O)CC[C@]3(C)C(=CCC4[C@@]5(C)CC[C@H](O)[C@@](C)(CO)C5CC[C@]43C)[C@@H]2C1 (some centres not stated),84*,82*,95*
O=C(NCC(=O)N1CCC2(CC1)NCCc1[nH]cnc12)c1ccc(-c2ccccc2)cc1,0,5,2
O=C(NCc1cccc(F)c1)N1C[C@@H]2C[C@H]1C[C@@H]2NS(=O)(=O)c1ccccc1,7,13,5
CC(C)N1CCc2c(sc(NC(=O)CSc3ccc(F)cc3)c2C(N)=O)C1,-3,6,-8
Cn1c(=O)c2c(nc(CN3CCOCC3)n2Cc2ccc(F)cc2)n(C)c1=O,23,9,20
COc1ccc(NC(=O)N2CCN(C3=CC4=NCC(C)N4C=N3)CC2)c(C)c1 (configuration not stated),27,10,-19
COC(=O)c1ccc(Cn2cnc3ccc(Br)cc3c2=O)o1,-5,80*,-13
CCC(C(=O)Nc1ncc2c(n1)CC(c1ccc(OC)cc1)CC2=O)c1ccccc1 (configuration not stated),13,5,7
CCOc1ccc(NC(=O)c2cccc(-n3cnnc3)n2)cc1,20,25,17
CCN1CCN(C(=O)c2sc(-c3ccccc3F)nc2C)CC1,1,-3,0
COc1ccc(C(=O)NCC(=O)Nc2nc3ccccc3[nH]2)cc1,12,-4,22
Cc1ccccc1C(=O)N1CCN(C2CCN(Cc3c(C)noc3C)CC2)C(=O)C1,-6,-5,1
COc1ccc(/C=C/C(=O)Nc2ccc(Cl)c(-c3nc4ncccc4o3)c2)cc1,12,9,0
Cc1cc(F)ccc1NC(=O)CCc1nnc(C(=O)Nc2ccccc2)s1,-71,-13,7
Cc1cccc(-n2c(Cc3cc(=O)[nH]c(=O)[nH]3)nnc2SCC(=O)Nc2ccc(F)cc2F)c1,3,2,-3
Cc1nc2ccccc2n1CCC(=O)NC(C)c1ccccc1 (configuration not stated),-52,0,-2
COc1cccc(-c2nc3n(n2)C(c2ccncc2)C(C(N)=O)=C(C)N3)c1 (configuration not stated),30*,4,-1
COc1ccc2[nH]c(=O)c(CN(CCCN3CCOCC3)C(=O)Nc3ccccc3Cl)cc2c1,9,-1,.
CCc1nnc(-c2nnc(NCCOc3ccccc3OC)c3ccccc23)o1,34*,8,20
SMILES,USP30 block,USP28 block,USP17 block
CC(=O)c1cccc(NC(=O)c2ccc(-c3noc(C)n3)cc2)c1,14,30*,21
N#Cc1c(N)nc2c(c1-c1ccccc1)CCc1ccccc1-2,-3,16,-2
CNC(=O)[C@@]12CCCN(c3ncccn3)[C@@H]1CN(Cc1ccccc1C)C2,19,9,-16
COC[C@H]1CCCN1C(=O)C[C@@H]1CCN2C[C@@H]1CCCOc1ccc(N3CCOCC3)cc1CNCC2=O,-16,-9,-15
Fc1ccc(Cc2nc(-c3ccc4nncn4c3)no2)cc1,-1,58*,1
CCC(=O)Nc1cccnc1-c1ccc(C(=O)NCc2ccc(F)cc2)cc1,-10,-4,-9
CCCCCCCc1cc(OC(=O)c2c(CCCCCCC)cc(O)cc2O[C@@H]2O[C@H](CO)[C@@H](O)[C@H](O)[C@H]2O)cc(O)c1C(=O)O,110*,102*,102*
O=C(Nc1ccccc1)c1ccc(-c2ccccc2)s1,.,.,54*
c1ccc(-c2cc3c(NCC4CCCO4)ncnc3s2)cc1 (configuration not stated),-4,0,-2
Cc1ccc2nc(CCc3ccc(NS(=O)(=O)c4ccccc4)cc3)[nH]c2c1,.,.,-8
CCOc1ccc(CNc2nc3ccc(C)cc3n3cnnc23)cc1OC,0,0,0
Cc1cc(OCC(=O)Nc2ccccc2)nc(N2CCCC(C)C2)n1 (configuration not stated),14,2,31*
CC1CCCN(CC2CCN(C(=O)NCc3ccccc3)CC2)C1 (configuration not stated),-7,-2,-1
O=C(NCCc1cccc(Cl)c1)c1ccc(-c2ccccc2)cc1,28,15,1
Nc1nc(N2CCCCC2)ncc1C(=O)NCc1ccccc1,12,16,9
CCc1nc(-c2cccc(NC(=O)c3ccccc3F)c2)no1,3,36*,6
O=c1[nH]cc(S(=O)(=O)NC2CCCc3ccccc32)c(=O)[nH]1 (configuration not stated),7,11,9
O=C(COc1ccccc1)Nc1ccc2c(c1)CN(C(=O)c1ccco1)CC2,-5,26,7
Cc1nn(C)c(C)c1CCNC(=O)Nc1ccccc1Cl,0,2,-9
COc1cccc2cc(C(=O)C3=C(O)C(=O)N(CCCN(C)C)C3c3cccs3)oc12 (configuration not stated),19,8,20
Cn1c2ccccc2c(=O)c2c(=O)n(Cc3ccccc3)c(-c3ccco3)nc21,-21,44*,59*
COc1ccccc1NC(=O)C1CCCN(c2cnc3nccnc3c2)C1 (configuration not stated),-383,-110,-139
O=C(Nc1ccc(N2CCN(C3CCCCC3)C2=O)nc1)c1ccccn1,i,-135,-132
CSc1nnc2c3c(c(C#N)c(Nc4ccccc4)n12)CC(C)(C)OC3,-9,1,-3
O=C(OCc1c(F)cccc1Cl)c1c2c(nc3ccccc13)CCC2,25,34*,44*
SMILES,USP30 block,USP28 block,USP17 block
CCN(C(=O)COc1ccc(-c2nnco2)cc1)c1cccc2ccccc12,7,2,-5
CCOc1ccc(-n2cc(C(=O)Nc3cnc4ccccc4c3)nn2)cc1,-10,-4,43*
COc1ccc(-c2csc3ncnc(NCc4cccnc4)c23)cc1,12,5,4
Cc1cccc(-n2c(Cc3cc(=O)[nH]c(=O)[nH]3)nnc2SCC(=O)NCc2ccccc2Cl)c1,31*,10,6
C[C@]12C(=O)N(Cc3ccco3)CC(=O)N1CC(c1ccc(Cl)cc1)c1c2[nH]c2ccccc12 (some centres not stated),-51,3,31*
CCn1nccc1C1CCCN1S(=O)(=O)c1ccc2c(c1)OCCO2 (configuration not stated),8,0,-7
